# Measurements published in PubChem BioAssay (NCI).
# The panel holds about 83,000 compounds, 20% with a hit somewhere; the sample as a whole holds those more often.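 How to read the values: 0–100, growth inhibition (40 = 60% inhibited); 0, no net growth; -100 to 0, cell death (-40 = 40% of starting cells died; -100 = all dead).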 The source made the active and inactive calls.
# Tested on: MCF7 breast
# Assay: NCI-60 one-dose screen, 48 h (100 = growth as untreated, 0 = no growth, -100 = all killed)
# Conditions: 10 µM unless noted
# Protocol: Growth inhibition of the MCF7 human tumor cell line is measured as a screen for anti-cancer activity. Cells are grown in 96 well plates and exposed to the test compound for 48 hours. Compounds are tested at a single concentration, which is 10^-5 M for most compounds. The reported endpoint is percent growth (GI% or GIPRCNT), where numbers from 0 - 100% represent growth inhibition, and numbers from -100% - 0 represent cell death. For example, a value of 40 represents 60% growth inhibition. A value of 0 means no net growth occurred over the course of the experiment. A value of -40 indicates 40% of cells at the beginning of the experiment died by the end of the experiment. A value of -100 means all cells are dead at the end of the experiment.
# NCI-60 Human Tumor Cell Lines Screen was performed using the standard one-dose NCI protocol, which is described in more detail at https://dtp.cancer.gov/discovery_development/nci-60/default.htm.
# Compounds with GIPRCNT values below 10 were considered active. Activity score was based on GIPRCNT using the following formula: […]
# Score is 0 for GIPRCNT values of 100 or above, 50 for GIPRCNT values of 0, and 100 for GIPRCNT values of -100.
row,Structure (SMILES),growth
1,CCn1cc(C(=O)O)c(=O)c2cc(F)c(N3CCN(CC(=O)Nc4ccc(S(=O)(=O)Nc5nccc(C)n5)cc4)C(C)C3)c(F)c21 (stereo not given),96.7% (inactive)
2,O=C(/C=C/c1cccc(Cl)c1)c1cccc(OCCCOc2cccc(C(=O)/C=C/c3cccc(Cl)c3)c2)c1,20.8% (inactive)
3,O=c1[nH]c(Cc2nc3ccccc3s2)nc2cc(Br)ccc12,78.5% (inactive)
4,C=CCSc1nnc(NC(=O)CCl)s1,90.1% (inactive)
5,CC(C)(C)[Si](C)(C)OC1[C@@H](CNC(=O)NC(=O)NC(N)=O)O[C@@H](n2cnc3c(NC(=O)Nc4ccccc4)ncnc32)[C@H]1O[Si](C)(C)C(C)(C)C (stereo not given in full),57.9% (inactive)
6,Cc1cccc(/C=C2\CN(C(=O)OC(C)(C)C)C/C(=C\c3cccc(C)c3)C2=O)c1,23.2% (inactive)
7,Cn1cc(-c2csc(-c3c[nH]c4ccccc34)n2)c2cnccc21,16.7% (inactive)
8,COc1ccc(OC)c(-c2nc(SCC(=O)c3ccc(C#N)cc3)[nH]c(=O)c2C#N)c1,100% (inactive)
9,C=C(C)[C@@H]1CC[C@]2(C(=O)N3CCOCC3)CC[C@]3(C)[C@H](CC[C@@H]4[C@@]5(C)C/C(=C/c6ccncc6)C(=O)C(C)(C)[C@@H]5CC[C@]43C)[C@@H]12,28.9% (inactive)
10,COc1ccc(-c2nn(-c3cccc(Cl)c3)cc2-c2cc(-c3ccc(Br)cc3)nc(N)n2)cc1,57.4% (inactive)
11,Oc1c(Br)cc(Br)c2ccc(Cn3cc(-c4ccccc4C(F)(F)F)nn3)nc12,71.5% (inactive)
12,CC1CCN(S(=O)(=O)c2ccc(S(=O)(=O)N3CCCC(c4nc5c(nnn5Cc5cccc(Cl)c5)c(=O)[nH]4)C3)cc2)CC1 (stereo not given),23.3% (inactive)
13,COC(=O)CC[C@H](C)[C@H]1CC[C@H]2[C@@H]3CC[C@@H]4CC5(CC[C@]4(C)[C@H]3CC(=O)[C@]12C)Nc1ccccc1NC5=NC(C)(C)C (stereo not given in full),58.5% (inactive)
14,O=C(Nc1cccc2ccccc12)NC1CC1,87% (inactive)
15,Nc1ncnc2c1N=C(c1ccc(Br)cc1)CC(c1cccc(Nc3ccnc4cc(C(F)(F)F)ccc34)c1)N2 (stereo not given),22% (inactive)
16,N#CC1=C(N)Oc2c(ccc3ccccc23)C1c1ccccc1 (stereo not given),11.1% (inactive)
17,O=C1NC2(Nc3ccccc31)C(=O)Nc1c(Cl)cc(Cl)cc12 (stereo not given),88.9% (inactive)
18,O=C(CSC(=S)n1cnnc1)NC(=O)c1ccccc1,99.3% (inactive)
19,Cc1cc(C(=O)Nc2ncc(Cc3cccc(C(F)(F)F)c3)s2)c2ccccc2n1,10.2% (inactive)
20,O=C1c2ccc3c4c5ccc(c24)C(=O)N1CCCOCCCCOCCCNCc1ccc(cc1)CNCCCOCCCCOCCCN(C3=O)C5=O,-58.3% (active)

row,Structure (SMILES),growth
1,C=CC(=O)N1CCN(c2cccc(Oc3nccc(Nc4nnc(-c5ccc(Br)cc5)s4)n3)c2)CC1,35.9% (inactive)
2,COc1ccc(C2=C(Nc3ccc(C(=O)Nc4ccccc4)cc3)C(=O)N(C)C2=O)cc1,102% (inactive)
3,CCOC(=O)n1cc(-c2nonc2-c2cn(C(=O)OCC)c3ccc(Br)cc23)c2ccccc21,69.6% (inactive)
4,O=C1Nc2ccccc2/C1=C/c1cccn1CCCCn1c2ccccc2c(=O)c2ccccc21,3.81% (active)
5,COCCOc1cc2ncnc(N3CCN(c4ncc(S(=O)(=O)N5CCCCC5)cn4)CC3)c2cc1OCCOC,78.7% (inactive)
6,N#Cc1nc(-c2ccc(Cl)cc2)oc1S(=O)(=O)N1CCN(c2ccc(F)cc2)CC1,83.5% (inactive)
7,COc1cc(C2CC(c3ccc(Nc4nc(Nc5ccc(Cl)cc5)nc(Nc5ccc(Cl)cc5)n4)cc3)=NN2C(C)=O)cc(OC)c1OC (stereo not given),89% (inactive)
8,CC(C)c1ccc(-n2c(=S)[nH]c3sc4cc(O)ccc4c3c2=O)cc1,90.1% (inactive)
9,CSc1nc2ncc([N+](=O)[O-])c(=O)n2[nH]1,96.5% (inactive)
10,CCOC(=O)c1c(NC(=O)c2ccc(Cl)cc2)sc2c(CN(C)C)c(O)ccc12,66.6% (inactive)
11,COc1ccc(Nc2nc(-c3cc(O)c(C)c(C)c3O)cs2)cc1,47.1% (inactive)
12,CCOC(=O)c1c(C(=O)c2cn(C)c3ccc(Br)cc23)c(-c2cn(C)c3ccc(Br)cc23)n(NC(=O)OC(C)(C)C)c1C,78.3% [100 µM] (inactive)
13,CC(=O)N1N=C(c2ccc(Nc3nc(Nc4ccccc4)nc(Nc4ccccc4)n3)cc2)CC1c1cccc([N+](=O)[O-])c1 (stereo not given),91.4% (inactive)
14,Nc1cc(C(=O)NC[C@H]2CN(c3ccc(N4CCC(C(=O)O)CC4)cc3)C(=O)O2)ccc1Cl,95.3% (inactive)
15,COc1ccc(CN2c3ccccc3Sc3ccccc32)cc1F,16% (inactive)
16,N#Cc1ccc(O)c(C2=NCC(c3ccccc3)O2)c1 (stereo not given),25.3% (inactive)
17,O=c1c2cnn(-c3ccccc3)c2n2c(CN3CCOCC3)nnc2n1-c1ccccc1,99.3% (inactive)
18,CCN1C(=S)N(c2ccccc2)C2C1NN=c1s/c(=C3\C(=O)N(C(C)C)c4ccccc43)c(=O)n12 (stereo not given),64.7% (inactive)
19,COc1cccc(CNc2ccc3ncnc(Nc4ccc(F)c(Cl)c4)c3c2)c1,65.2% (inactive)
20,CCCCCCCCCCCCCCCCCCOc1ccccc1CC(=O)OCC[N+](C)(C)C,34% (inactive)
